# Results from PMC4552634, “A New Set of Chemical Starting Points with Plasmodium falciparum Transmission-Blocking Potential for Antimalarial Drug Discovery” (PLoS ONE, 2015).
# In all, about 13,000 compounds went through this assay and about 3,200 (25%) showed an effect of 50% or more. This is one part of the list.
# System: P. falciparum stage V gametocytes
# Parameters: BacTiter-Glo ATP luminescence viability of purified stage V gametocytes in 384-well plates, per cent inhibition versus DMSO
# Settings: 48 h, 5 µM; inhibitor
row,Compound,% Inhibition [%]
1,COc1ccc2nccc([C@@H](O)CN3CCC(NC(=O)c4cc5c(Cl)cc(Cl)cc5[nH]4)CC3)c2c1 [TCMDC-141039],-18.46
2,CCc1ccc(CN(Cc2ccc(C)cc2)Cc2ccc(NC(C)=O)cc2)cc1 [TCMDC-140034],13.22
3,Cc1ccccc1OCCCc1c(C)nc(N)nc1N [TCMDC-138070],-46.3
4,CC(Cc1ccc(OCc2ccccc2)cc1)NCC(O)c1cccc(Cl)c1 (stereo not shown) [TCMDC-131473],11.58
5,O=C1CCCN1CCCNCc1cccc(-c2ccc(-c3nc4ccc(C(F)(F)F)cc4[nH]3)cc2)c1 [TCMDC-132761],-39.05
6,COc1cc2nc(N3CCC(CNC(=O)c4ccc(NC(=O)c5ccc(Cl)cc5)cc4)CC3)nc(N)c2cc1OC [TCMDC-138712],79.48
7,O=C(/C=C/c1ccc(Cl)c(Cl)c1)NCCCCCN1CCC(NC(=O)Nc2cccc(C(F)(F)F)c2)CC1 [TCMDC-135724],-61.55
8,Cc1cccc(/C=C/C(=O)NC2CCC(N3CCC(c4ccccc4C)CC3)CC2)c1 (stereo not shown) [TCMDC-133528],-62.92
9,CCCCCCc1cc2cc(-c3csc(C=Cc4ccccc4)n3)c(=O)oc2cc1O [TCMDC-125662],-11.21
10,O=C(c1ccco1)N1CCN(c2nc(-c3ccc(Cl)cc3)nc3ccccc23)CC1 [TCMDC-124753],14.1
11,COc1ccc2nc(Nc3nc(-c4ccccn4)cs3)sc2c1 [TCMDC-125541],1.427
12,CC(C)c1ccc(NC(=O)c2ccc(C(=O)NC3CCN(CC4CCCCC4)CC3)cc2)cc1 [TCMDC-136750],-11.44
13,CCCNC(=O)C1Cc2cc(OC)c(OC)cc2C2(N1)C(=O)N(Cc1cccc(OC)c1)c1ccccc12 (stereo not shown) [TCMDC-141464],26.41
14,FC(F)(F)c1ccccc1OCc1cc(-c2ccncc2)c(COc2ccccc2C(F)(F)F)cc1C1=CCNCC1 [TCMDC-134498],112.2
15,COc1ccc(Oc2ccc(-c3c(C)[nH]c(C)cc3=O)cc2)cc1 [TCMDC-137401],68.99
16,COc1ccc(Cl)cc1N1CCN(CCCNC(=O)c2ccc(-c3nc4cc5ccccc5cc4[nH]3)c(F)c2)CC1 [TCMDC-140099],14.17
17,O=C(Nc1ccc2c(c1)CCC2)N[C@H]1CCN(Cc2ccc(OCCCN3CCCCC3)cc2)C1 [TCMDC-141790],89.55
18,COc1cc(N(Cc2ccccc2C)S(=O)(=O)Cc2ccccc2[N+](=O)[O-])c(OC)cc1Cl [TCMDC-141749],44.47
19,O=C(NC1CCN(CCN2CCC(c3c[nH]c4ccccc34)CC2)CC1)c1ccc(-c2ccc(C(F)(F)F)cc2)cc1 [TCMDC-138845],66.39
20,O=C(Nc1ccc(Cn2ncc(N3CCNCC3)c(Cl)c2=O)cc1)Nc1ccc(-c2ccccc2)cc1 [TCMDC-141922],-25.28
21,Cc1onc(-c2c(Cl)cccc2Cl)c1C(=O)N1CCc2cc3nccc(N4CCN5CCC[C@H]5C4)c3cc21 [TCMDC-140048],3.329
22,O=C(Nc1ccc(C(F)(F)F)cc1)c1ccc(S(=O)(=O)NCC2CCCN(CC3CCCCC3)C2)cc1 (stereo not shown) [TCMDC-133680],-21.48
23,O=C(CNC(=O)c1ccc(O)cc1)Nc1ccc(-c2cccc(-c3nc4ccc(C(F)(F)F)cc4[nH]3)c2)cc1 [TCMDC-136817],-15.92
24,O=C(Nc1ccc(C(F)(F)F)cc1)N[C@H]1CCN(CCCCCNC(=O)C2CC2c2ccc(Cl)c(Cl)c2)C1 (stereo partly shown) [TCMDC-136272],93.26
25,CCN(CCCN1CCCCC1)c1cc(C)nc(Nc2ccc(Cl)cc2)n1 [TCMDC-137488],-3.889
26,Cc1cccc2[nH]c(-c3cccc(-c4ccc(CN5CCCC5CN)cc4)c3)nc12 (stereo not shown) [TCMDC-132991],36.61

row,Compound,% Inhibition [%]
1,CC1(C)CCCN(C(=O)Cc2ccc3c(c2)CCCC3)C1CN1CC=CC1 (stereo not drawn) [TCMDC-131637],3.216
2,C=CCOc1cc(Cc2cnc(N)nc2N)cc(OC)c1OC [TCMDC-138042],-3.964
3,Cc1ccc(NC(=O)Nc2ccc(Cl)cc2)cc1-c1cccc(C(=O)Nc2ccc(F)cc2)c1 [TCMDC-133591],-12.79
4,Cc1cc(C)cc(OCC(O)CN(Cc2cc(Cl)cc(Cl)c2)C(=O)Nc2ccc([N+](=O)[O-])cc2)c1 (stereo not shown) [TCMDC-141478],-6.134
5,CCOC(=O)c1ccc(N2CCN(c3cc(C)ccc3C)CC2)c(NC(=O)Nc2ccc(Cl)c(Cl)c2)c1 [TCMDC-123849],0.9649
6,COc1ccc(CNC(=O)c2cnc3c(O)cccc3c2Nc2cccc(NC(=O)c3ccc(-c4ccccc4)cc3)c2)cc1.O=C(O)C(F)(F)F [TCMDC-139611],77.42
7,O=C(c1cc2cccc([N+](=O)[O-])c2[nH]1)N1CCC(CCN2CCC(c3c[nH]c4ccccc34)CC2)CC1 [TCMDC-139880],92.61
8,CC(C)(C)c1ccc2oc(=O)n(C3CCN(C(=O)c4ccc([N+](=O)[O-])o4)CC3)c2c1 [TCMDC-124798],106.6
9,CC(C)(C)NCCN(Cc1ccc(-c2ccc(C(F)(F)F)cc2)cc1)C(=O)Cn1c(SCc2ccc(F)cc2)nc(=O)c2c1CCC2 [TCMDC-140978],110.1
10,Cc1cnc(NCC2CCCCC2)nc1N[C@@H](CO)C(=O)Nc1ccccc1 [TCMDC-134859],-15.9
11,O=C(/C=C/c1ccc(Cl)c(Cl)c1)NCCCCCN1CCC(NC(=O)Nc2cc(Cl)ccc2Cl)CC1 [TCMDC-135726],-46.31
12,CN(C)C(CNC(=O)c1cc(-c2ccncc2)c(-c2ccc(NC(=O)Nc3ccccc3)cc2)o1)c1ccccc1 (stereo not drawn) [TCMDC-135763],0.5152
13,O=C(Nc1ccc(-c2ccc(-c3nc4ccccc4[nH]3)s2)cc1)Nc1ccsc1 [TCMDC-133219],69.14
14,O=C(NC(=S)Nc1cc(C(F)(F)F)cc(C(F)(F)F)c1)c1ccc(Cl)cc1 [TCMDC-124077],25.76
15,O=C(C=Cc1cn(-c2ccccc2)nc1-c1ccccc1)N1CCN(c2ccncc2)CC1 [TCMDC-125256],13.7
16,O=C(C=Cc1ccc(Cl)c(Cl)c1)NCCCCCN1CCCC(CCCNC(=O)c2ccc3c(c2)OCO3)C1 (stereo not drawn) [TCMDC-139580],81.7
17,CCCOc1ccc(CCCON2C(N)=NC(N)=NC2(C)C)cc1 [TCMDC-131757],14.14
18,O=C(Nc1cccc(C(F)(F)F)c1)NC1CCN(c2ccnc3cc(Cl)ccc23)CC1 [TCMDC-133567],-12.77
19,O=c1cc(NCCCNC2CCCc3c2cc(Cl)c(Cl)c3Cl)[nH]c2ccccc12 (stereo not shown) [TCMDC-139478],2.268
20,COc1ccc(OCC(=O)Nc2nc(-c3ccc(OC)cc3)c(C)s2)cc1 [TCMDC-124330],22.09
21,Cc1ccc2c(OCCN3CCC(Cc4cc5c(cc4F)OCC(=O)N5)CC3)cc(F)cc2n1 [TCMDC-141447],-8.259
22,O=C(Nc1cccc(CN2CCCN(Cc3ccsc3)CC2)c1)c1cc2ccccc2s1 [TCMDC-134612],-54.77
23,Cc1nc(C)n(CC(=O)Nc2cccc(-c3cccc(-c4nc5ccc(C(F)(F)F)cc5[nH]4)c3)c2)n1 [TCMDC-137134],-7.323
24,CC(C)n1ncc2c(C(=O)N3CCCC4CCCCC43)cc(C3CC3)nc21 (stereo not drawn) [TCMDC-125305],-1.205
25,CC(=O)N1CCC(C(=O)Nc2ccc(-c3cccc(-c4nc5ccc(C(F)(F)F)cc5[nH]4)c3)cc2)CC1 [TCMDC-132166],-13.72
26,COc1cc(Nc2nccc(Nc3ccc4c(C)[nH]nc4c3)n2)cc2ccccc12 [TCMDC-138587],-18.63

row,Compound,% Inhibition [%]
1,CC(CN(C)C)C(=O)Nc1ccc(-c2ccc(-c3nc4ccccc4[nH]3)cc2)cc1 (stereo not shown) [TCMDC-137108],88.79
2,COc1ccc2nccc([C@@H](O)CN3CCC(NCc4cc5ccccc5[nH]4)CC3)c2c1 [TCMDC-140520],22.46
3,CCCc1ccccc1Nc1nc(C)cc(N(CC)CCCN2CCCCC2)n1 [TCMDC-132434],49.3
4,COC(=O)c1c(C#N)c(OC)cc(O)c1CSC[C@@H](CN1CCCCC1)Nc1nc(-c2ccc([N+](=O)[O-])cc2)cs1 [TCMDC-138652],-4.34
5,COCCOCCOCCn1ccc2c3c(N)nc(N)nc3ccc21 [TCMDC-137974],22.53
6,CN(CCN1CCCC1)c1nc2ccc(-n3cnc4cc(-c5ccc(Cl)cc5)sc4c3=O)cc2[nH]1 [TCMDC-138918],5.034
7,CCN(CCCN1CCCCC1)c1cc(C)nc(Nc2ccc3c(c2)CCC3)n1 [TCMDC-132443],-21.7
8,CC(=O)Nc1csc(-c2cnc(/C=C(\C)C[C@@H]3OC[C@H](C[C@@H]4O[C@H]4[C@@H](C)[C@H](C)O)[C@@H](O)[C@H]3O)o2)c1 [TCMDC-131575],0.669
9,COc1cc2c(c(OC)c1[N+](=O)[O-])C=CC1(O2)N(C)c2ccc([N+](=O)[O-])cc2C1(C)C (stereo not shown) [TCMDC-124133],52.65
10,Cc1[nH]c2ccccc2c1C1CCN(CCCCNC(=O)c2ccc(-c3ccc(C#N)cc3)cc2)CC1 [TCMDC-138808],60.39
11,O=C(NC1CCN(CCC[C@]2(c3ccc(Cl)c(Cl)c3)CCCN(C(=O)c3ccccc3)C2)CC1)c1ccc(Cl)cc1 [TCMDC-141713],-34.58
12,COC1CCC(C(=O)Nc2ccc(-c3cccc(-c4nc5c(C)cccc5[nH]4)c3)cc2)CC1 (stereo not shown) [TCMDC-136859],-20.23
13,COC(=O)c1ccc2nc(-c3ccc(/C=C/C(=O)NCc4ccc(Cl)c(Cl)c4)cc3)[nH]c2c1 [TCMDC-140447],71.15
14,c1ccc2c(c1)CN(Cc1ccsc1)CC1(CCN(Cc3c[nH]c4cnccc34)CC1)O2 [TCMDC-133374],-8.367
15,N#Cc1ccc(NC(=O)Nc2ccc3c(c2)CCN(C2CCC2)CC3)cc1 [TCMDC-135861],25.77
16,O=C(c1ccc(F)c2ccccc12)N1CCc2cc3nccc(N4CCN5CCC[C@H]5C4)c3cc21 [TCMDC-140043],23.61
17,CCC(C)NS(=O)(=O)c1ccc2nc(Nc3ccc(C)cc3)n(C(C)C(C)(C)C)c2c1 (stereo not shown) [TCMDC-136230],-32.2
18,COc1ccc(C(=O)C2CCN(CCCCNC(=O)c3ccc(NC(=O)c4ccc(Cl)cc4)cc3)CC2)c(OC)c1 [TCMDC-138625],-32.94
19,CC1(C)CC(=O)c2c(O)cc(OCc3ccncc3)cc2O1 [TCMDC-131348],-21.15
20,COc1ccc(OC)c(C=CC(=O)NC2CCC(CN3CCC(c4c[nH]c5ccccc45)CC3)CC2)c1 (stereo not drawn) [TCMDC-139893],103
21,N#Cc1ccc(-c2ccc(C(=O)NCCCCN3CCC(c4ccc5c(c4OCc4ccncc4)CCCC5)CC3)cc2)cc1 [TCMDC-138732],54.86
22,COc1ccc(CN2CCC2=O)c(OC)c1 [TCMDC-132118],45.15
23,CN1CCC(N2CCN(Cc3cccc(-c4ccc(-c5nc6ccc(F)cc6[nH]5)cc4)c3)CC2)CC1 [TCMDC-133858],97.12
24,Cc1ccc(CCC(C)NCC(O)c2cccc(C(F)(F)F)c2)cc1 (stereo not shown) [TCMDC-131446],13.09
